Experimental data from the supplement of paper PMC3334620.
In all, about 33,000 sequences were measured (“E-score (-0.5 to 0.5)”: median about -8e-05, highest 2% from about 0.23 on). The list comes from a sample in which the highest values are over-represented; it also holds similar and randomly drawn sequences.

Biological target: T1, Nrg2 (UniProt P38082)
T1 sequence: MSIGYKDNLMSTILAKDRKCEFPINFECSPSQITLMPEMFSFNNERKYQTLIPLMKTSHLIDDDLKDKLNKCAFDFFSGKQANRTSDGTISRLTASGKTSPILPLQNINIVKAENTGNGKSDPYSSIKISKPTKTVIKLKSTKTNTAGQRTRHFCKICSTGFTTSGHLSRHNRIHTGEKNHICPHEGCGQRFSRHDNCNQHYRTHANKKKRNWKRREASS
Assay: PBM E-score (8-mer binding enrichment) (E-score (-0.5 to 0.5)); higher = stronger / more preferred TF binding
Details: protein concentration: 100 nM; construct: GST-full length
Description: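 Universal 'all 10-mer' protein binding microarrays (Agilent AMADID 015681) probed with GST-tagged S. cerevisiae TFs (full-length or DBD) made by in vitro transcription/translation (PURExpress), about 100-200 nM. Bound TF was detected with fluorescent anti-GST. Each ungapped 8-mer (which stands for itself and its reverse complement) is scored by the PBM enrichment score (E-score), a modified Wilcoxon-Mann-Whitney statistic from -0.5 to +0.5, computed with the Universal PBM Analysis Suite. Scale: above 0.35 generally sequence-specific binding.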

Sequence | PBM E-score
GGGCGTAC | 0.0663
AATCATAG | 0.235
GGCAATTA | 0.103
TGAACGCA | 0.0815
ATTATCGC | 0.254
AATCGTTC | 0.0566
GCGCTTCC | -0.0589
GAACAAAA | 0.195
GGGGACTA | -0.0994
CAAAAAAC | 0.079
AGTTAGGG | 0.0307
GTGTAGTA | -0.0167
AGGGACGA | 0.248
CCGCCCGA | 0.148
GGCATAGA | 0.0809
AAGGAGAC | -0.156
TGCGACAA | 0.0655
TCGGTCAA | 0.0158
TATCCGGA | 0.112
AGTCCCAC | -0.079
AGAGGAAC | -0.113
ACCCTGTA | 0.347
CTATTTCA | 0.164
CTAATTGC | 0.0943
AACCCGCC | 0.00993
AAGGGCCA | -0.0108

Sequence | PBM E-score
CCCGACAG | -0.165
AAGAAAAG | -0.0237
TCATAAAA | -0.032
AAGGACTC | -0.0561
AGAATCAG | 0.272
AGAAACAC | 0.0617
ACGCGATC | 0.146
GAAATGCA | 0.055
CTTAGTCA | -0.0736
GACCCTTA | 0.321
CATCATTA | 0.231
CATCAGGG | 0.229
CAGGTAGC | -0.212
AGGACCCA | -0.179
GAGAAAGC | 0.0912
ACCAAGTC | 0.111
AACGGCAA | 0.156
ATAATCGC | -0.0299
GATACTGA | 0.0997
CTCTCTCA | -0.0307
AAATTGGG | 0.0734
GAAGAGAA | -0.0264
AAAATGGA | 0.308
TACCCTGA | 0.265
GACTTCGA | -0.106
GGTTCACA | 0.103

Sequence | PBM E-score
AACCCGGG | 0.255
GGAACAAC | 0.133
AATAATTA | 0.286
CCGCAGAG | -0.193
CGGAACAC | 0.264
ATAGGAAC | -0.0698
TCCTATAA | -0.0317
CAGATTAC | -0.0348
AACTGTCC | -0.0683
GTGGCAGA | -0.276
AAATCGCC | 0.00869
CAACAGGC | -0.129
CTGTCGAC | -0.0435
ATCCCTGC | 0.157
CGCGCAGC | 0.0142
ATCGCGCG | 0.241
ACTAGAGT | -0.204
ATTTCTCC | 0.0443
ATGCGCAT | 0.368
AAATAGAC | 0.165
GTATGAGA | 0.133
ATTATGCG | 0.266
GAGGGACC | 0.0355
CGTTTCAC | -0.00605
CTTGCGTC | -0.00183
CCGCTGCG | -0.14

Sequence | PBM E-score
CTGCTTTA | 0.23
CGCAATAA | 0.211
ATATTTCC | 0.206
CTATATTC | 0.0669
CTTGTTTC | 0.0127
AGCTGGCG | -0.158
CAGGTCTA | -0.0487
CGAAGACG | -0.0796
GATAGCAA | 0.0872
AACGCAGA | -0.0108
GCGTCGTA | 0.0775
TCGCGAAA | 0.161
AACAAGGT | 0.0681
GGTGAGAA | -0.0568
GTAACCAA | 0.0617
TCCCCTCA | 0.235
GAATATAA | 0.12
ATATTGCA | 0.113
CCCAGTGC | 0.037
AACATAAG | 0.246
AGAAACAA | 0.258
CTCTATTA | -0.105
GGCCCTTA | 0.185
AACGCGGA | 0.0806
CATTGGCC | -0.0708
AAATCACT | 0.124

Sequence | PBM E-score
ACCCCTTA | 0.178
TAAAGCCA | 0.0522
ATTCAGGA | 0.117
TATATAAA | 0.2
ATCGCGAG | 0.175
ACTAAATG | -0.0439
ATAGGGAC | 0.139
AGTATGAT | 0.223
GTCTAAAA | -0.0766
AAAATCAT | -0.0452
AAATTCGG | 0.205
AATAAAGA | 0.0604
CTGCACCA | -0.0673
GGCGCCTA | -0.0964
AGTATAAC | -0.131
CTTTTAAA | -0.168
CTAAATTA | 0.127
ATCCCTCA | -0.0503
ACGCGGTA | -0.152
AGGGGCCC | 0.276
CATATTAG | 0.124
GCAGGGAC | 0.28
AACCCTGT | 0.244
GCGGATAC | 0.0466
ATCGATTA | 0.0753
CGGGTGAA | 0.16

Sequence | PBM E-score
ACGGAAGC | -0.0173
TCAGACGA | 0.119
AACCCGCG | 0.267
GCGATACA | -0.00403
TAATATTA | 0.322
AGTAGGAA | -0.0957
CAGGGTAG | 0.303
ATGAAGTG | 0.235
ATCATTTC | 0.242
GACAGCGA | -0.131
AGCGCACA | 0.137
GAGGGACA | 0.0412
GTATAGCA | 0.078
ATATACTC | 0.0973
GGAAACAA | 0.105
TAAACTAA | 0.186
AAGACGTG | -0.0832
AAGGGCCC | 0.347
CCCTGACG | 0.138
ATACTGTG | -0.0451
CCAGGGAA | 0.0205
CAACAGGA | -0.152
GCGGCCCA | -0.0651
ATGTCGAA | 0.147
CCCCTTGA | 0.2
CCGCCCGG | -0.003

Sequence | PBM E-score
AACATATT | 0.0545
GTCTACTA | 0.0788
AGTCCCTG | 0.294
AGGGACTC | -0.0325
GAAGCCTC | -0.146
ATCGTGCA | 0.0864
CAAACAAC | 0.14
CCCCTGTA | 0.144
CGGAACCA | 0.294
AACTACTA | 0.296
CAGCTGGA | 0.123
ATTAGTAA | 0.245
AATATCGG | 0.137
ACGGACCG | -0.252
GCTAGCAA | -0.0969
CTAAATGA | 0.0289
ACGGAAAT | 0.244
ACCAGAAA | 0.041
CGAAATCC | 0.199
ACAGAGCA | 0.0833
